Inconclusive results are not listed. A call without a number means that no potency is given here. Activity calls are given as the source filed them. The call rests on the fitted dose curve; in most records, active means well fitted curve in the direction sought with a large enough effect; inconclusive means small, poorly fitted or top-dose-only effect, or another doubt; inactive means no such curve, though single readings can be large; an effect the other way counts as inactive or inconclusive.

Test [1] has as its target Aldehyde dehydrogenase, mitochondrial (Homo sapiens) (UniProt P05091). In words: qHTS for Inhibitors of the Aldehyde Dehydrogenase Family (ALDH2) Primary screen (AID 2061308). Further: nearly all actives have a fitted effect of over 55% in size. The settings on record: ALDH2 enzyme inhibition qHTS, 1536-well; series mostly up to 56 µM.
The target in test [2] is Retinaldehyde dehydrogenase 3 (Homo sapiens) (UniProt P47895). In words: qHTS for Inhibitors of the Aldehyde Dehydrogenase Family (ALDH1A3) Primary screen (AID 2061315). The settings on record: ALDH inhibition qHTS; series mostly up to 56 µM. A general note: In qHTS, concentration-response curves come from the screen itself.

For `Cc1noc(C)c1-c1ccc(Nc2nc(-c3ccncc3)nc3ccccc23)cc1F`, the Potency result in test [1] and in test [2] was “inactive” each time.

Regarding `CC1(C)CCC(C)(C)c2cc([S+](=O)([O-])N3CCN([S+](=O)([O-])c4c(F)cccc4F)CC3)ccc21`, the Potency result in test [1] and in test [2] was “inactive” each time.

In the case of `O=S(=O)(c1ccc2c(c1)OCCO2)N1CCN(S(=O)(=O)c2c(F)cc(F)cc2F)CC1`, the Potency result in test [1] and in test [2] was “inactive” in each case.

On to `O=S(=O)(Nc1nccs1)c1ccc(NCc2cc(Cl)ccc2O)cc1`, for which the Potency result in test [1] and in test [2] was “inactive” throughout.

Take `FC(F)(F)c1cccc(Nc2ccc(CNc3nc(-c4ccccc4C(F)(F)F)nc4ccccc34)cc2)c1`: the Potency entry in test [1] and in test [2] was “inactive” throughout.

For the molecule `Cc1ccc(OCCn2c(CCNC(=O)/C=C/c3cccc(Br)c3)nc3ccccc32)cc1`, the Potency result in test [1] and in test [2] was “inactive” throughout.

On to `CO/N=C(/C(=O)N[C@@H]1C(=O)N2C(C(=O)O)=C(Cn3nnc(C)n3)CS[C@H]12)c1csc(N)n1`, for which the Potency entry in test [1] and in test [2] was “inactive” throughout.

Turning to `COc1cccc(C2c3c(ncn(-c4ccc(NC(C)=O)cc4)c3=N)Oc3ccc4ccccc4c32)c1` (stereo unspecified), the Potency result in test [1] and in test [2] was “inactive” in each case.

Regarding `COc1ccc(C(=O)N(Cc2ccccc2)Cc2ccccc2)cc1COc1ccc(NC(C)=O)cc1`, the Potency entry in test [1] and in test [2] was “inactive” each time.

On to `COC(=O)c1cc2c(s1)c1cnn(Cc3ccccc3F)c(=O)c1n2C`, for which the Potency result in test [1] and in test [2] was “inactive” throughout.

In the case of `Cc1ccc(-c2ccc(=O)n(CC(=O)N(C)[C@@H](C)c3ccccc3)n2)cc1`, the Potency result in test [1] and in test [2] was “inactive” each time.

For the molecule `COc1ccc(S(=O)(=O)N2CCN(C(=O)C3COc4ccccc4O3)CC2)cc1` (stereo unspecified), the Potency entry in test [1] and in test [2] was “inactive” throughout.

In the case of `COc1cc(O)c(C(CC(=O)N2CC(C)CC(C)C2)c2ccc3c(c2)OCCO3)c(OC)c1` (stereo unspecified), the Potency result in test [1] and in test [2] was “inactive” in each case.

Take `N#Cc1ccc(N[S+](=O)([O-])c2ccc(Nc3nc(-c4ccccc4)cs3)cc2)cc1`: the Potency entry in test [1] and in test [2] was “inactive” each time.

For `Cc1cccc(-c2nnc(C)n2CCCn2ccnc2)c1N`, the Potency entry in test [1] and in test [2] was “inactive” throughout.

As for `Cc1ccc(-c2csc(N3CCC(C(N)=O)CC3)n2)cc1`, the Potency result in test [1] and in test [2] was “inactive” in each case.

As to `CC(C)(C)CNc1ncnc2ccc(-c3ccc(C(=O)O)o3)cc12`, the Potency entry in test [1] and in test [2] was “inactive” throughout.

With `Cc1cc(NS(=O)(=O)c2ccc(NC(=O)Cc3ccccc3)cc2)no1`, the Potency entry in test [1] and in test [2] was “inactive” throughout.

As to `Cc1cc(C)nc(/N=C(\NC#N)N2CCN(c3cccc(C(F)(F)F)c3)CC2)c1`, the Potency entry in test [1] and in test [2] was “inactive” in each case.

Consider `COc1cc(O)c(C(CC(=O)N2CCCC(C)C2)c2ccc(OC)c(OC)c2)c(OC)c1` (stereo unspecified), for which the Potency entry in test [1] and in test [2] was “inactive” in each case.

Turning to `CN(Cc1cncn1C)c1ncnc2ccc(-c3ccc4c(c3)OCO4)cc12`, the Potency entry in test [1] and in test [2] was “inactive” each time.

Regarding `CCOc1ccc(C(=O)Oc2ccc(-c3nc4ccccc4[nH]3)cc2)cc1`, the Potency entry in test [1] and in test [2] was “inactive” each time.

Consider `CCC1CCC2(C1)N=C(Nc1nc3ccccc3o1)NC1=C2C(=O)CCC1` (stereo unspecified), for which the Potency entry in test [1] and in test [2] was “inactive” each time.

On to `O=C(CN1C(=O)N/C(=C\c2cccn2-c2cccc(C(=O)O)c2)C1=O)Nc1cccc(F)c1`, for which the Potency result in test [1] and in test [2] was “inactive” in each case.

In the case of `COc1ccc(-c2csc3ncnc(Sc4nnnn4C)c23)cc1`, the Potency result in test [1] and in test [2] was “inactive” in each case.

Regarding `CC(Nc1nc(-c2ccccc2C(F)(F)F)nc2ccccc12)c1ccc(-c2cccc(C(F)(F)F)c2)cc1` (stereo unspecified), the Potency result in test [1] and in test [2] was “inactive” in each case.

On to `Cc1cnc(-c2ccccc2C(C)C)nc1NCC1CCN(c2cnccn2)CC1`, for which the Potency entry in test [1] and in test [2] was “inactive” each time.

For the molecule `COc1ccc(-c2ccc3ncnc(N(C)Cc4csc(C)n4)c3c2)cc1OC`, the Potency result in test [1] and in test [2] was “inactive” each time.

For `Cc1cc(C)nc(NC(=S)N2CCN(c3ccncc3)CC2)c1`, the Potency entry in test [1] and in test [2] was “inactive” in each case.

In the case of `N#Cc1nc(Nc2ccc(C(F)(F)F)cc2)nc(NC2CCCC2)n1`, the Potency entry in test [1] and in test [2] was “inactive” throughout.

Regarding `Cc1nc(NCc2ccccc2)c2nc(-c3ccccc3)n(CC3CCN(C)CC3)c2n1`, the Potency entry in test [1] and in test [2] was “inactive” each time.

Take `Cc1cc(C)nc(NC(=S)N2CCN(c3ccc([N+](=O)[O-])cc3Cl)CC2)c1`: the Potency entry in test [1] and in test [2] was “inactive” throughout.

Turning to `CC(=O)Nc1ccc(S(=O)(=O)Nc2nccs2)cc1`, the Potency entry in test [1] and in test [2] was “inactive” throughout.

Turning to `Cc1cccc(-n2cnc3cc(C(=O)N4CCCCC4)ccc32)c1`, the Potency result in test [1] and in test [2] was “inactive” each time.

As for `N#Cc1cnc(N[S+](=O)([O-])c2ccc(Nc3nc(-c4ccccc4)cs3)cc2)s1`, the Potency result in test [1] and in test [2] was “inactive” each time.

Take `CCn1cnc2c(Nc3cc(F)cc(F)c3)nc(C(=O)COc3c(F)c(F)cc(F)c3F)nc21`: the Potency result in test [1] and in test [2] was “inactive” each time.

As for `OCc1ccc(-c2ccc3ncnc(NCc4ncc[nH]4)c3c2)o1`, the Potency entry in test [1] and in test [2] was “inactive” throughout.

In the case of `COc1ccc(OC)c(-c2nnc3n2N=C(c2c(OC)cccc2OC)CS3)c1`, the Potency result in test [1] and in test [2] was “inactive” throughout.

For the origin of these results see PubChem BioAssay (NCATS).
